# Experimental data from PubChem BioAssay (EPA / NIEHS).
# Calls of active or inactive are those of the source. The calls were made as follows: active = hit-call score of the fitted dose curve at least 0.9, where 1 is the maximum; inactive = score below 0.9.
# Experiments:
# [1] = target: CCAAT/enhancer-binding protein beta (Homo sapiens) (UniProt P17676); test: ATG_C_EBP_CIS: Attagene CIS-FACTORIAL HepG2 Assay for human CCAAT/Enhancer Binding Protein (C/EBP) beta (AID 2282927); conditions: HepG2 Attagene cis-factorial transcription factor reporter; actives raise or lower the signal
# Chain of CCAAT/enhancer-binding protein beta (Homo sapiens) (P17676 whole entry, looked up, the tested form may be a part): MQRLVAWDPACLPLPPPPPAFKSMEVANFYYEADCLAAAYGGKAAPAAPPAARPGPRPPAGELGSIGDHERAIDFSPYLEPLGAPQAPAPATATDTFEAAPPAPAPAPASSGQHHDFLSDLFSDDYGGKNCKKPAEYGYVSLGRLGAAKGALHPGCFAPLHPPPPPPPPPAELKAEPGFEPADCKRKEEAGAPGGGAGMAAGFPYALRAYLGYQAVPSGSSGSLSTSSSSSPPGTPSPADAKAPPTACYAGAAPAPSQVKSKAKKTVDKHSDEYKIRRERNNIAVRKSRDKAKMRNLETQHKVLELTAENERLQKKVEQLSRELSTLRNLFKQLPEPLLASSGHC
# Summary of the method: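 Chemical-treated HepG2 cells (24 h) bearing cis-regulated reporter constructs were processed for total RNA, then reverse transcription, PCR amplification, fluorescent primer extension and fragment analysis; gain- and loss-of-signal were fitted against DMSO.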
# [2] = ATG_CMV_CIS: Attagene CIS-FACTORIAL HepG2 Assay for human CMV (Internal Marker) (AID 2282928); conditions: HepG2 CMV promoter reporter, transcription factor profiling; actives raise or lower the signal;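 also: endpoint acts as a background internal control marker rather than a target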
# Summary of the method: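 24 h chemical treatment, HepG2 with transient multi-reporter transfection; RNA → oligo(dT) RT → PCR → 6-FAM extension → HpaI digest → CE fluorescence. Bidirectional fit, DMSO negative control.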
# [3] = ATG_DR4_LXR_CIS: Attagene CIS-FACTORIAL HepG2 Assay for human Liver X Receptor (LXR), DR4 submotif (AID 2282929); conditions: HepG2 Attagene DR4 cis-reporter, mRNA transcription; AC50: actives raise or lower the signal unless noted; outcome: actives raise or lower the signal unless noted
# Summary of the method: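 Measures endogenous transcription factor activity via a DR4-driven reporter transcript in human HepG2 cells. Compounds incubated 24 h; mRNA quantified by RT-PCR and capillary electrophoresis, analysed as gain or loss of signal versus DMSO.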
# [4] = target: Aryl hydrocarbon receptor (Homo sapiens) (UniProt P35869); test: ATG_Ahr_CIS: Attagene CIS-FACTORIAL HepG2 Assay for human Aryl Hydrocarbon Receptor (Ahr) (AID 2282930); conditions: HepG2 AhR cis-factorial reporter transcription; actives raise or lower the signal
# Chain of Aryl hydrocarbon receptor (Homo sapiens) (P35869 whole entry, looked up): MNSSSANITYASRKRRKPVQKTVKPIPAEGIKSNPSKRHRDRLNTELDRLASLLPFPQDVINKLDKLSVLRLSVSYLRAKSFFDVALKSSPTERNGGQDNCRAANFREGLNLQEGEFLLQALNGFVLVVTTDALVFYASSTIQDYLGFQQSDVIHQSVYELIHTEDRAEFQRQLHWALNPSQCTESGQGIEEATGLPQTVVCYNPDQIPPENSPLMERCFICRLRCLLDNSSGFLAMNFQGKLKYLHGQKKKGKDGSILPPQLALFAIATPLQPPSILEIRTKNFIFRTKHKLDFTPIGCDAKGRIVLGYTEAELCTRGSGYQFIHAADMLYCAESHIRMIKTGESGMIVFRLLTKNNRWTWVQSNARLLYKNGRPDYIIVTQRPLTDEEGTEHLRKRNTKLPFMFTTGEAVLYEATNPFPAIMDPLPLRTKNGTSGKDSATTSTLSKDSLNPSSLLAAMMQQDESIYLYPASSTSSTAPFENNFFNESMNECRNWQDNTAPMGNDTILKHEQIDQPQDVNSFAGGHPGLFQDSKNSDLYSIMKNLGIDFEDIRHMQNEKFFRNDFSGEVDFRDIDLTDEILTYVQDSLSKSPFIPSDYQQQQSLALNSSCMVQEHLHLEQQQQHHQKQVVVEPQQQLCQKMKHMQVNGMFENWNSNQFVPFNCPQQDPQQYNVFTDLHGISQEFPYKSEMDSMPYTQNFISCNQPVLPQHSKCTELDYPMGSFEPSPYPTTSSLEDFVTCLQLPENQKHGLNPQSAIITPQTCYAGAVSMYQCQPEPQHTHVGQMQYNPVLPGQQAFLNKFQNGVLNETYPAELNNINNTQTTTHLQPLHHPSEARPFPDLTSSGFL
# Summary of the method: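 Following 24 h of chemical dosing, transfected HepG2 liver cells with cis-driven reporter units were lysed for RNA; reporter mRNA was quantified via RT-PCR and capillary electrophoresis, and responses fitted bidirectionally from DMSO.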
# [5] = ATG_AP_1_CIS: Attagene CIS-FACTORIAL HepG2 Assay for human Activator Protein 1 (AP-1) (AID 2282931); conditions: HepG2 Attagene cis-factorial AP-1 reporter mRNA; actives raise or lower the signal
# Summary of the method: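 Bidirectional concentration-response fitting against DMSO controls. Underlying signal: reporter mRNA from cis-promoter constructs in transiently transfected HepG2, measured after 24 h by RT-PCR and capillary electrophoresis.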
# [6] = ATG_AP_2_CIS: Attagene CIS-FACTORIAL HepG2 Assay for human Activator Protein 2 (AP-2) (AID 2282932); conditions: HepG2 AP-2 cis-reporter, Attagene transcription factor profiling; AC50: actives raise or lower the signal unless noted; outcome: actives raise or lower the signal unless noted
# Summary of the method: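 Cells (HepG2) transfected with promoter-driven reporter constructs, treated 24 h. Total RNA reverse-transcribed, reporter cDNA PCR-amplified, FAM-labelled by primer extension, digested, resolved by capillary electrophoresis. Activity fitted both directions versus DMSO.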
# [7] = ATG_BRE_CIS: Attagene CIS-FACTORIAL HepG2 Assay for human Bone Morphogenetic Protein (BMP) Response Element (BRE) (AID 2282933); conditions: HepG2 BMP response element reporter, Attagene transcription factor profiling; actives raise or lower the signal
# Summary of the method: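 After a 24 h chemical treatment, transiently transfected HepG2 cells were lysed for RNA; reporter transcripts were quantified by fluorescent RT-PCR and capillary electrophoresis, normalised to DMSO.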
# [8] = target: Retinoic acid receptor alpha (Homo sapiens) (UniProt P10276); test: ATG_DR5_RAR_CIS: Attagene CIS-FACTORIAL HepG2 Assay for human Retinoic Acid Receptor Alpha (RARE), DR5 submotif (AID 2282934); conditions: HepG2 Attagene cis-factorial RARE DR5 reporter, mRNA; actives raise or lower the signal;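 as to AC50: reporter responds to endogenous RAR alpha beta and gamma in HepG2 not RARA alone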
# Chain of Retinoic acid receptor alpha (Homo sapiens) (P10276 whole entry, looked up): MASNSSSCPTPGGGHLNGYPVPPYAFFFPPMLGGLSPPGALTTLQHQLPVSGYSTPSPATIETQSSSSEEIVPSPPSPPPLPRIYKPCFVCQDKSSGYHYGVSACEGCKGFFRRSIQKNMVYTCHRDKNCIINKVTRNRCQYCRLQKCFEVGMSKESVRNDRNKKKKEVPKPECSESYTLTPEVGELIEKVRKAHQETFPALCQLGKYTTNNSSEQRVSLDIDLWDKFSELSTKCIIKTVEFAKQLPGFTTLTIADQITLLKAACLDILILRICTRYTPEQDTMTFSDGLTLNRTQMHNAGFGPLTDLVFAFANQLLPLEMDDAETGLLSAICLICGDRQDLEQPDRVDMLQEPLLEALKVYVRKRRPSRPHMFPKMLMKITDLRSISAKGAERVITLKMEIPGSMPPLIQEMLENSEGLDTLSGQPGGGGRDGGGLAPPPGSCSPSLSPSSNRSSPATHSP
# Summary of the method: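 Transfected HepG2 reporter cells are exposed to chemicals for 24 h. Then RNA is extracted and the DR5 element reporter transcript is measured by RT-PCR and capillary electrophoresis, with bidirectional curve fitting relative to DMSO.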
# [9] = ATG_E_Box_CIS: Attagene CIS-FACTORIAL HepG2 Assay for human Enhancer Box (E-box) (AID 2282936); conditions: HepG2 E-box cis-reporter transcription, actives raise or lower the signal
# Summary of the method: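 Endogenous transcription factor activity was sensed in human HepG2 liver cells through transfected cis-promoter reporter units. After 24 h of dosing, total RNA was reverse-transcribed and reporter cDNA resolved by capillary electrophoresis.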
# [10] = ATG_M_61_CIS: Attagene CIS-FACTORIAL HepG2 Assay for M61 Transcription Factor (Internal Marker) (AID 2282937); conditions: HepG2 Attagene CIS-FACTORIAL M61 internal marker reporter; actives raise or lower the signal
# Summary of the method: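 Fluorescence from labelled cDNA fragments, separated by capillary electrophoresis, quantifies reporter induction. HepG2 cells bearing transiently transfected cis-promoter MRTUs were incubated with test chemical for 24 h; DMSO defined baseline for gain/loss fitting.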
# [11] = ATG_EGR_CIS: Attagene CIS-FACTORIAL HepG2 Assay for human Early Growth Response 1 (EGR1) (AID 2282938); conditions: HepG2 Attagene CIS-FACTORIAL EGR reporter mRNA; actives raise or lower the signal
# Summary of the method: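 Cell-based multiplex transcription assay: HepG2 carrying transfected cis-element reporter units, 24 h chemical treatment. Fluorescence from capillary electrophoresis of RT-PCR products gives mRNA levels; fitting is bidirectional relative to DMSO.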
# [12] = ATG_ERE_CIS: Attagene CIS-FACTORIAL HepG2 Assay for Estrogen Response Element (ERE) (AID 2282940); conditions: HepG2 ERE cis-reporter, Attagene RNA transcript; actives raise or lower the signal
# Summary of the method: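 Measuring endogenous transcription factor output, the assay doses transfected HepG2 cells for 24 hours and quantifies reporter transcripts by fluorescent RT-PCR and capillary electrophoresis, with DMSO as baseline.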
# [13] = ATG_Ets_CIS: Attagene CIS-FACTORIAL HepG2 Assay for human Erythroblast Transformation Specific (ETS) (AID 2282941); conditions: HepG2 ETS cis-reporter transcription; AC50: actives raise or lower the signal unless noted; outcome: actives raise or lower the signal unless noted
# Summary of the method: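 Cis-regulated reporter mRNA induction in HepG2 (transient transfection), 24 h exposure, RT-PCR plus capillary electrophoresis detection; DMSO serves as negative control and baseline.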
# [14] = target: Hepatocyte nuclear factor 3-beta (Homo sapiens) (UniProt Q9Y261); test: ATG_FoxA2_CIS: Attagene CIS-FACTORIAL HepG2 Assay for human Forkhead box A2 (FOXA2) (AID 2282942); conditions: HepG2 cis-reporter transcription factor activity, 24 h; actives raise or lower the signal
# Chain of Hepatocyte nuclear factor 3-beta (Homo sapiens) (Q9Y261 whole entry, looked up): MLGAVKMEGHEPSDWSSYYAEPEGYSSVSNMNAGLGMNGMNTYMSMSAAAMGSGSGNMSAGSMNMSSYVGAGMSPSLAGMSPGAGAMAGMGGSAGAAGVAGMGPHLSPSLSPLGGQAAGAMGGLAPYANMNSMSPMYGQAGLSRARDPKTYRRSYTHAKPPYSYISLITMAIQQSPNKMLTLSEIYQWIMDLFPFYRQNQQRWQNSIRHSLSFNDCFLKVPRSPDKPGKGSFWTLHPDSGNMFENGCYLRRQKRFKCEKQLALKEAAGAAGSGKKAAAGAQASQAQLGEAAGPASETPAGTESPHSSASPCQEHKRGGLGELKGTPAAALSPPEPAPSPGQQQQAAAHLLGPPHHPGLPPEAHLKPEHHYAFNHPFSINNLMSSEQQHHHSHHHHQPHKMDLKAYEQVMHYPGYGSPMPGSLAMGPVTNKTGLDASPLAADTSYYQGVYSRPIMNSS
# Summary of the method: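 In transiently transfected human HepG2 cells, promoter-driven reporter mRNA levels after 24 h chemical exposure are determined via RT-PCR with capillary electrophoresis. DMSO serves as baseline for bidirectional fitting.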
# [15] = ATG_FoxO_CIS: Attagene CIS-FACTORIAL HepG2 Assay for human Forkhead box O (FoxO) (AID 2282943); conditions: HepG2 Attagene cis-reporter, FoxO element, mRNA; actives raise or lower the signal
# Summary of the method: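 24 h chemical exposure, HepG2 with transient cis-MRTU transfection. RNA extraction, oligo(dT) RT, reporter-specific PCR, primer-extension labelling, HpaI digestion, CE fragment analysis; bidirectional fit, DMSO baseline.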
# [16] = ATG_GATA_CIS: Attagene CIS-FACTORIAL HepG2 Assay for human GATA Binding Protein (AID 2282944); conditions: HepG2 GATA cis-element reporter, Attagene multiplex mRNA; actives raise or lower the signal
# Summary of the method: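 Measures endogenous transcription factor-driven reporter mRNA in HepG2 cells transiently carrying cis-regulated constructs. 24 h dosing; RNA via oligo(dT) reverse transcription, PCR, HpaI digestion, capillary electrophoresis; fitted relative to DMSO.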
# [17] = ATG_GLI_CIS: Attagene CIS-FACTORIAL HepG2 Assay for human Zinc Finger Protein GLI1 (AID 2282945); conditions: HepG2, Attagene cis-factorial reporter mRNA, GLI element; actives raise or lower the signal
# Summary of the method: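 HepG2 cells transiently transfected with cis-promoter multiplexed reporter units report endogenous transcription factor activity. After 24 h chemical exposure, reporter mRNA was quantified by RT-PCR, 6-FAM labelling, HpaI digestion and capillary electrophoresis, with bidirectional fitting against DMSO.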
# [18] = target: Bile acid receptor (Homo sapiens) (UniProt Q96RI1); test: ATG_IR1_CIS: Attagene CIS-FACTORIAL HepG2 Assay for human Nuclear Receptor Subfamily 1 Group H Member 4 (NR1H4), IR1 submotif (AID 2282946); conditions: IR1 reporter transcription, actives raise or lower the signal
# Chain of Bile acid receptor (Homo sapiens) (Q96RI1 whole entry, looked up): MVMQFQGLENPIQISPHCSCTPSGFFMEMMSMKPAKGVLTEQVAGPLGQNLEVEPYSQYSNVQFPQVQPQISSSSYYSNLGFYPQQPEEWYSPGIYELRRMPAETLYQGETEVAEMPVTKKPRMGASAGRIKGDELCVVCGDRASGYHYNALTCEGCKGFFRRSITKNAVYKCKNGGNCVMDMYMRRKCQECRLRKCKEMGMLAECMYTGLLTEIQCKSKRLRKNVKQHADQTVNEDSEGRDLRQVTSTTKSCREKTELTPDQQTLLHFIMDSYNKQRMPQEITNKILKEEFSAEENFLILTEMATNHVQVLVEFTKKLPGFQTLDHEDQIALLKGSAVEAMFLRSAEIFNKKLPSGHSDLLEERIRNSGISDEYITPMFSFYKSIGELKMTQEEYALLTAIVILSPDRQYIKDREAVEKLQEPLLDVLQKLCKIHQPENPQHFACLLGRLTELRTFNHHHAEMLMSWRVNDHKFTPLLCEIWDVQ
# Summary of the method: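 Readout: reporter transcript levels by RT-PCR with fluorescent capillary electrophoresis, from HepG2 cells transiently transfected with multiplexed cis-regulated reporters and dosed 24 h. Gain- or loss-of-signal fitted versus DMSO negative control.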
# [19] = target: Transcription factor E2F1 (Homo sapiens) (UniProt Q01094); test: ATG_E2F_CIS: Attagene CIS-FACTORIAL HepG2 Assay for human E2F Transcription Factor 1 (AID 2282935); conditions: HepG2 Attagene cis-reporter, E2F reporter RNA transcripts; actives raise or lower the signal
# Chain of Transcription factor E2F1 (Homo sapiens) (Q01094 whole entry, looked up): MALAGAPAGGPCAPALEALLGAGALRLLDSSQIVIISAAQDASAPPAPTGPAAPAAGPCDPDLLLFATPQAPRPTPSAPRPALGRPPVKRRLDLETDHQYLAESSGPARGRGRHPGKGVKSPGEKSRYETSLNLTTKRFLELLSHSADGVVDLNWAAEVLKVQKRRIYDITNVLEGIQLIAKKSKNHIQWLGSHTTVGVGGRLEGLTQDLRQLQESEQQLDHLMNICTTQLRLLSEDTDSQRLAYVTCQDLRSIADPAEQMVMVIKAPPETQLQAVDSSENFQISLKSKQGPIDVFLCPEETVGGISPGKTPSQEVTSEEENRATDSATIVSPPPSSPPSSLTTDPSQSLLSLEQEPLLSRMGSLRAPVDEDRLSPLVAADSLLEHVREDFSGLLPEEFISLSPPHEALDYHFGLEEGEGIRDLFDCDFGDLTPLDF
# Summary of the method: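 First, HepG2 cells were transfected with reporter transcription units. Next, they were dosed for 24 h. Then RNA was isolated, converted to cDNA, PCR-amplified, FAM-labeled, HpaI-digested and analyzed by capillary electrophoresis.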
# [20] = ATG_M_19_CIS: Attagene CIS-FACTORIAL HepG2 Assay for M19 Transcription Factor (Internal Marker) (AID 2282939); conditions: HepG2 Attagene CIS-FACTORIAL M19 internal marker reporter; actives raise or lower the signal
# Summary of the method: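 In this multiplexed cell assay, transiently transfected HepG2 reporter units report endogenous transcription-factor activity; after 24 hours of treatment, labelled reporter cDNA fragments are quantified by capillary electrophoresis and fitted bidirectionally against DMSO.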
compound,measurement,setting,value
Oc1cc2ccccc2cc1O,outcome,[1],inactive
same,outcome,[2],inactive
same,outcome,[3],inactive
same,AC50,[4],21.1 µM (active)
same,AC50,[5],70.2 µM (active)
same,outcome,[6],inactive
same,outcome,[7],inactive
same,outcome,[8],inactive
same,outcome,[9],inactive
same,outcome,[10],inactive
same,outcome,[11],inactive
same,AC50,[12],100 µM (active)
same,outcome,[13],inactive
same,outcome,[14],inactive
same,outcome,[15],inactive
same,outcome,[16],inactive
same,outcome,[17],inactive
same,outcome,[18],inactive
FC(F)(F)C(F)(F)C(F)(F)C(F)(F)I,outcome,[1],inactive
same,outcome,[2],inactive
same,outcome,[3],inactive
same,outcome,[4],inactive
same,outcome,[5],inactive
same,outcome,[6],inactive
same,outcome,[7],inactive
same,outcome,[19],inactive
same,outcome,[9],inactive
same,outcome,[10],inactive
same,outcome,[11],inactive
same,outcome,[12],inactive
same,outcome,[13],inactive
same,outcome,[14],inactive
same,outcome,[15],inactive
same,outcome,[16],inactive
same,outcome,[17],inactive
same,outcome,[18],inactive
O=C(c1ccccc1)c1ccccc1,outcome,[1],inactive
same,outcome,[2],inactive
same,outcome,[3],inactive
same,outcome,[4],inactive
same,outcome,[5],inactive
same,outcome,[6],inactive
same,outcome,[7],inactive
same,outcome,[8],inactive
same,outcome,[9],inactive
same,outcome,[10],inactive
same,outcome,[11],inactive
same,outcome,[20],inactive
same,outcome,[14],inactive
same,outcome,[15],inactive
same,outcome,[17],inactive
O=C(O)CCC(F)(F)C(F)(F)C(F)(F)C(F)(F)C(F)(F)C(F)(F)F,outcome,[1],inactive
same,outcome,[2],inactive
same,AC50,[3],100 µM (active)
same,outcome,[4],inactive
same,outcome,[5],inactive
same,outcome,[6],inactive
same,outcome,[7],inactive
same,AC50,[8],51 µM (active)
same,outcome,[9],inactive
same,outcome,[10],inactive
same,outcome,[11],inactive
same,outcome,[20],inactive
same,outcome,[12],inactive
same,outcome,[13],inactive
same,outcome,[14],inactive
same,outcome,[15],inactive
same,outcome,[16],inactive
same,outcome,[17],inactive
same,outcome,[18],inactive
Brc1ccc(Oc2ccc(Br)cc2Br)cc1,outcome,[1],inactive
same,outcome,[2],inactive
same,outcome,[3],inactive
same,outcome,[4],inactive
same,outcome,[5],inactive
same,outcome,[6],inactive
same,outcome,[7],inactive
same,outcome,[8],inactive
same,outcome,[9],inactive
same,outcome,[11],inactive
same,outcome,[12],inactive
same,outcome,[13],inactive
same,outcome,[14],inactive
same,outcome,[15],inactive
same,outcome,[16],inactive
same,outcome,[17],inactive
same,outcome,[18],inactive
COc1ccc(C#N)cc1,outcome,[1],inactive
same,outcome,[2],inactive
same,outcome,[3],inactive
same,outcome,[4],inactive
same,outcome,[5],inactive
same,outcome,[6],inactive
same,outcome,[7],inactive
same,outcome,[8],inactive
same,outcome,[19],inactive
same,outcome,[9],inactive
same,outcome,[11],inactive
same,outcome,[20],inactive
same,outcome,[12],inactive
same,outcome,[13],inactive
same,outcome,[14],inactive
same,outcome,[15],inactive
same,outcome,[16],inactive
same,outcome,[18],inactive
Cn1sccc1=O,AC50,[1],161 µM (active)
same,AC50,[2],190 µM (active)
same,AC50,[3],74.2 µM (active)
same,outcome,[4],inactive
same,outcome,[5],inactive
same,outcome,[6],inactive
same,AC50,[7],34.7 µM (active)
same,outcome,[19],inactive
same,AC50,[9],72.4 µM (active)
same,outcome,[10],inactive
same,AC50,[11],165 µM (active)
same,outcome,[20],inactive
same,outcome,[12],inactive
same,outcome,[13],inactive
same,outcome,[14],inactive
same,AC50,[17],148 µM (active)
same,outcome,[18],inactive
Nc1cc(Cl)c(-c2cc(Cl)c(N)cc2Cl)cc1Cl,outcome,[1],inactive
same,AC50,[2],2.08 µM (active)
same,AC50,[3],2.65 µM (active)
same,outcome,[4],inactive
same,AC50,[5],3.81 µM (active)
same,outcome,[6],inactive
same,AC50,[7],21 µM (active)
same,outcome,[8],inactive
same,outcome,[9],inactive
same,outcome,[10],inactive
same,outcome,[11],inactive
same,outcome,[20],inactive
same,outcome,[12],inactive
same,outcome,[13],inactive
same,outcome,[14],inactive
same,outcome,[15],inactive
same,outcome,[18],inactive
